Experiment [1] deals with Plasmodium falciparum Sir2 (PF13_0152, Sir2A). The experiment in a line: Plasmodium falciparum Sir2A binding compounds – biochemical, small-molecule microarray, 635 nm fluorescence, primary screen (AID 1098).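 Note: score merges spot fluorescence intensity with its signal-to-noise ratio.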 The following applies: fluorescence 635 nm, higher = more signal.
The nature of experiment [2]: probe aDKK1 binding to arrayed compounds – biochemical, biotinylated probe, 635/667 nm fluorescence, primary screen (AID 1099).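 Note: score merges 667nm spot fluorescence with signal to noise across triplicate slides; reference of the scale not given here.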 The settings on record: small-molecule microarray, higher = more signal.
A short description of experiment [3]: probe aCHRDL2 binding to arrayed compounds – biochemical, biotinylated probe, 635/667 nm fluorescence, primary screen (AID 1100). The settings on record: small-molecule microarray, higher = more signal.
Experiment [4] can be described thus: change in splice reporter luminescence, either direction, cell-based, HEK293, spliceosome inhibition project, primary screen (AID 1101).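 Note: HEK293 cells carrying a splicing-competent luciferase reporter gene; test concentration not given here.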 The following applies: HEK293 splicing luciferase reporter, 24 h, higher = more signal, called active from +8 up or from −8 down. A general note: Reporter assays use an easily measured gene product as a stand-in for the process of interest.

Experiment [5] addresses Fibroblast growth factor 10 (Homo sapiens) (UniProt O15520). Briefly: compounds binding fibroblast growth factor 10 – biochemical, small-molecule microarray, 635 nm fluorescence, primary screen (AID 1102). The settings on record: FGF10 binding, fluorescence 635 nm, higher = more signal.
Experiment [6] concerns glycogen synthase kinase-3 (GSK3A per assay name; protocol says GSK3B). The experiment in a line: compounds binding glycogen synthase kinase-3 – biochemical, small-molecule microarray, 635 nm fluorescence, GSK3A, primary screen (AID 1103). Note: the record names both GSK3A and GSK3B. The following applies: fluorescence 635 nm, higher = more signal.
Experiment [7] addresses Epidermal growth factor receptor (Homo sapiens) (UniProt P00533). The experiment in a line: compounds binding epidermal growth factor receptor – biochemical, small-molecule microarray, 635 nm fluorescence, primary screen (AID 1104).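 Note: score merges 667 nm emission intensity with spot signal to noise over triplicate slides.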 The settings on record: EGFR binding, higher = more signal.
Experiment [8] addresses Follistatin-related protein 3 (Homo sapiens) (UniProt O95633). Briefly: compounds binding follistatin-related protein 3 – biochemical, small-molecule microarray, 635 nm fluorescence, primary screen (AID 1105).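 Note: score merges emission near 667 nm and signal to noise per printed spot across three slides.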 The following applies: FSTL3 binding, higher = more signal.
For experiment [9], the target named is Dickkopf-related protein 1 (Homo sapiens) (UniProt O94907). The experiment in a line: small molecules binding DKK1 protein – biochemical, small-molecule microarray, 635 nm fluorescence scan, primary screen (AID 1106).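 Note: score merges emission near 667 nm with signal to noise over three replicate slides.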 The settings on record: higher = more signal.
The test system of experiment [10] is Inhibin beta A chain (activin A). The experiment in a line: small molecules binding activin A – biochemical, small-molecule microarray, 635 nm fluorescence scan, primary screen (AID 1107).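 Note: mouse activin A protein probed at 4.33 µg/mL on printed slides; score merges bound-protein fluorescence near 667 nm with spot signal-to-noise.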 The settings on record: INHBA, higher = more signal.

Each structure is given as a SMILES string. The source made the active and inactive calls.

Sequence of Epidermal growth factor receptor (Homo sapiens) (P00533 whole entry, looked up): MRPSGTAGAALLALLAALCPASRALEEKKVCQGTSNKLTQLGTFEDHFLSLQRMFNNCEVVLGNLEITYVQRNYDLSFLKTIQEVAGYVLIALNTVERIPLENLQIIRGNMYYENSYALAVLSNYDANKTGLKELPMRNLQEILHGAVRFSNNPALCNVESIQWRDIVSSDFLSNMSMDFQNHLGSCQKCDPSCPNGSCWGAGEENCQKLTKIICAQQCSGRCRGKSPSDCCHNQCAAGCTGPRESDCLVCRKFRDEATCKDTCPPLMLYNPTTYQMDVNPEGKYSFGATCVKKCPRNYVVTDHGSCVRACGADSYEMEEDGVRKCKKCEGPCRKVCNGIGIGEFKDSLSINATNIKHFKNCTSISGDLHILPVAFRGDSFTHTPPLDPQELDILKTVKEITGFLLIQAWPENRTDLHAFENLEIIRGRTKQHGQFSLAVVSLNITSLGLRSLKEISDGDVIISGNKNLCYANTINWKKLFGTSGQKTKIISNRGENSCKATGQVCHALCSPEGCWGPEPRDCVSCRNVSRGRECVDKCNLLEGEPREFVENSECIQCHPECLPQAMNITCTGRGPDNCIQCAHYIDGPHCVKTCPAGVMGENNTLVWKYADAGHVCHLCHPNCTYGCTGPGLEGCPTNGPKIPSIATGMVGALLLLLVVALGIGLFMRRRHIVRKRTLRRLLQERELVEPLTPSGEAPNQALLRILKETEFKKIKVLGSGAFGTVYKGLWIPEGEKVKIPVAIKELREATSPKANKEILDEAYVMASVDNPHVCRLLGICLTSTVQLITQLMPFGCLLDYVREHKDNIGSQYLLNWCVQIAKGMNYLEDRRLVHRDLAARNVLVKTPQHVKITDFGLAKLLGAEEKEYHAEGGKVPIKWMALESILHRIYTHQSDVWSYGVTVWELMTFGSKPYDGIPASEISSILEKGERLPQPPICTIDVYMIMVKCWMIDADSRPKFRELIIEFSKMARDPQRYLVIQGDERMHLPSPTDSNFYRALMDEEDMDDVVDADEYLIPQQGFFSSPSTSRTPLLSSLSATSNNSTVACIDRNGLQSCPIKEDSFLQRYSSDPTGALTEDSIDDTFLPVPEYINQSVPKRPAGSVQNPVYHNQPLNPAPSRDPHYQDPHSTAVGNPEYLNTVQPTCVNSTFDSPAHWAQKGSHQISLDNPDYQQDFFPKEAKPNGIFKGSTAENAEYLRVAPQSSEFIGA
Sequence of Follistatin-related protein 3 (Homo sapiens) (O95633 whole entry, looked up): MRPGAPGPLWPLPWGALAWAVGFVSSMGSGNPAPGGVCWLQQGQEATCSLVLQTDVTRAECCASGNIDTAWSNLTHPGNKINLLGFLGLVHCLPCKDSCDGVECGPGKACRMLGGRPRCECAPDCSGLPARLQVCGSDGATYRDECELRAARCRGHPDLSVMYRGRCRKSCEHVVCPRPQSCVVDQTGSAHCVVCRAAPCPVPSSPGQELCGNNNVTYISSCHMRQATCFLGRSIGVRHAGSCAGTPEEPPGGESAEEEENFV
Sequence of Fibroblast growth factor 10 (Homo sapiens) (O15520 whole entry, looked up): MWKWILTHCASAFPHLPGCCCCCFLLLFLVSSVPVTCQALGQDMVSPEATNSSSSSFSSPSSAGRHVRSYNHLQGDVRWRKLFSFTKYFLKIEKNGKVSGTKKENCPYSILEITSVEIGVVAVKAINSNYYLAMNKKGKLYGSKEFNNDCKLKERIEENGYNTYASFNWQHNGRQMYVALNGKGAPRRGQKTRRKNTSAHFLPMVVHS
Sequence of Dickkopf-related protein 1 (Homo sapiens) (O94907 whole entry, looked up): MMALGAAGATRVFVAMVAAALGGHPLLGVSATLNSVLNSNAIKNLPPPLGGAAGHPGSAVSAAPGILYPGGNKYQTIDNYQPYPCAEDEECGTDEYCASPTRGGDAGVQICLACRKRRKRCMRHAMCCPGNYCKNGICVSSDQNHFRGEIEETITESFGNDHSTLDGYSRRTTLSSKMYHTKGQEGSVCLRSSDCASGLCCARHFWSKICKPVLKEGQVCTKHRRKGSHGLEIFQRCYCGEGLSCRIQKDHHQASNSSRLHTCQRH

`O=C1CCCC=C1C(O)CCOC(c1ccccc1)(c1ccccc1)c1ccccc1` (stereo not given): the composite z-score in experiment [1] is -0.0236; in [2] it was -0.231; in experiment [3], -0.15; in experiment [5], 0.0203; in experiment [6], -0.388; in [7], -0.0225. Further, the composite z-score is -0.108 in experiment [8], 0.335 in experiment [9] and 0.874 in experiment [10]. Also, the z-score in [4] was -0.0834 (inactive).

`CC(C)(C)N1C(=O)[C@H]2[C@H]3[C@H](O)[C@H](O)CC(=O)[C@H]3CC[C@H]2C1=O`: the composite z-score in experiment [1] was 0.0159; in experiment [2] it was -0.282; in experiment [3], -0.674; in experiment [5] it was 0.287; in experiment [6] it was 0.694; in experiment [7], 0.456. Besides, the figures for the composite z-score in experiment [8], in experiment [9] and in experiment [10] were 0.426, 0.624 and -0.167, respectively. Besides, the z-score in [4] is -0.432 (inactive).

As for `CC(C)=CCCC(C)=CCON=C1C[C@@H](O)[C@@H](O)[C@@H]2[C@@H]3C(=O)N(C(C)(C)C)C(=O)[C@@H]3CC[C@@H]12`, the composite z-score was 0.263 in [1]; 0.0156 in experiment [2]; -0.046 in experiment [3]; 0.313 in experiment [5]; 0.426 in experiment [6]; 0.619 in experiment [7]. Moreover, the composite z-score in experiment [8] worked out at 0.51; in experiment [9], 0.18; in [10] it was 0.231. In experiment [4], the z-score is -0.0767 (inactive).

In the case of `CC(C)=CCCC(C)=CCON=C1C[C@@H](O)[C@@H](O)[C@@H]2[C@@H]3C(=O)N(c4ccc(F)cc4F)C(=O)[C@@H]3CC[C@H]12`, the composite z-score in [1] is 0.176; in experiment [2] it was -0.016; in experiment [3] it was -0.428; in [5], 0.0906; in experiment [6] it was 0.349; in [7], 0.531. The composite z-score was 1.08 in experiment [8], 0.612 in [9] and 0.342 in experiment [10]. Moreover, the z-score in experiment [4] was -0.956 (inactive).

`CSCC[C@@H]1NC(=O)CC=C[C@@H](C)COC(=O)[C@@H](C)COC1=O`: the composite z-score is -0.0958 in [1]; -0.417 in [2]; -0.816 in experiment [3]; -0.0586 in [5]; 0.812 in [6]; 0.0541 in experiment [7]. For the same molecule, the values for the composite z-score in experiment [8], in experiment [9] and in [10] were -0.149, -0.18 and 0.705, respectively. Further, the z-score in experiment [4] is -0.0857 (inactive).

Turning to `O=C1C=C[C@@H](O)[C@@H]2[C@@H]3C(=O)N(c4ccc(F)cc4F)C(=O)[C@@H]3CC[C@@H]12`, the composite z-score in [1] was 0.519; in experiment [2] it was -0.241; in experiment [3] it was -0.43; in experiment [5], 0.925; in experiment [6] it was 0.39; in [7] it was 0.462. Besides, the figures for the composite z-score in experiment [8], in experiment [9] and in experiment [10] were 0.39, 0.664 and -1.12, respectively. The z-score in [4] is -1.21 (inactive).

For the molecule `O=C1C[C@@H](O)[C@@H](O)[C@@H]2[C@@H]3C(=O)N(C[C@@H]4CCCO4)C(=O)[C@@H]3CC[C@@H]12`, the composite z-score in [1] was 0.495; in experiment [2], -0.185; in experiment [3], -0.7; in [5], 0.612; in experiment [6], 0.718; in experiment [7], 0.573. The composite z-score was 0.761 in experiment [8], 0.823 in experiment [9] and -0.0076 in experiment [10]. For the same molecule, the z-score in [4] is -0.0639 (inactive).

For the molecule `CO[C@H]1COC(=O)CC=C[C@@H](C)[C@H](OC)COC(=O)CCC[C@@H]1C`, the composite z-score in experiment [1] was 0.786; in experiment [2] it was -0.175; in experiment [3], -0.791; in [5] it was 0.254; in experiment [6], 0.274; in experiment [7], 0.487. Further, the composite z-score in experiment [8] worked out at 0.633; in [9], 1.19; in experiment [10], 1.25. The z-score in experiment [4] is -1.16 (inactive).

On to `CC(C)CON=C1C[C@@H](O)[C@@H](O)[C@@H]2[C@@H]3C(=O)N(c4ccc(F)cc4F)C(=O)[C@@H]3CC[C@H]12`, for which the composite z-score in [1] was 0.256; in experiment [2] it was -0.212; in [3] it was -0.509; in experiment [5], 0.553; in experiment [6], 0.458; in [7], 0.59. The composite z-score was 0.986 in experiment [8], 0.671 in [9] and -0.253 in experiment [10]. In addition, the z-score in experiment [4] is -0.972 (inactive).

Regarding `CO[C@@H]1COC(=O)[C@@H](C)COC(=O)[C@@H](C)NC(=O)CC=C[C@@H]1C`, the composite z-score in experiment [1] is 0.155; in experiment [2] it was -0.351; in experiment [3] it was -1.08; in [5], 1.22; in experiment [6] it was 0.571; in [7] it was 0.318. The composite z-score in experiment [8] is 1.33; in [9], 1.73; in experiment [10] it was 0.675. The z-score in experiment [4] is -2.29 (inactive).

Turning to `CCOC(=O)NN=C1C[C@@H](O)[C@@H](O)[C@@H]2[C@@H]3C(=O)N(c4cccc(Oc5ccccc5)c4)C(=O)[C@@H]3CC[C@@H]12`, the composite z-score in experiment [1] was 0.933; in experiment [2], -0.27; in experiment [3] it was -0.187; in [5], 1.13; in experiment [6], -0.652; in experiment [7] it was 0.164. Moreover, the composite z-score is -0.329 in [8], -0.313 in experiment [9] and -0.237 in [10]. The z-score in experiment [4] is 0.0999 (inactive).

Take `C#CCCCON=C1C[C@@H](O)[C@@H](O)[C@@H]2[C@@H]3C(=O)N(c4cccc(Oc5ccccc5)c4)C(=O)[C@@H]3CC[C@H]12`: the composite z-score was 1.06 in experiment [1]; -0.406 in experiment [2]; 0.155 in experiment [3]; -0.948 in experiment [5]; -1.56 in [6]; -0.356 in experiment [7]. Besides, the composite z-score in experiment [8] is -0.845; in experiment [9] it was -0.557; in experiment [10], -0.69. For the same molecule, the z-score in [4] was -0.558 (inactive).

In the case of `O=C1CCCC=C1C(O)CCCCBr` (stereo not given), the composite z-score in experiment [1] is 1.09; in experiment [2] it was 0.763; in [3] it was 0.653; in experiment [5] it was 0.404; in experiment [6] it was -0.115; in [7] it was 0.0038. Moreover, the results for the composite z-score in experiment [8], in experiment [9] and in [10] were 1.18, 0.945 and 1.26, respectively. The z-score in experiment [4] is -0.793 (inactive).

On to `CO[C@H]1COC(=O)[C@H](C)NC(=O)[C@@H](C)COC(=O)[C@H]2CCCN2C(=O)CC=C[C@H]1C`, for which the composite z-score in experiment [1] was -0.139; in experiment [2], -0.377; in experiment [3] it was -0.823; in experiment [5] it was 0.764; in experiment [6] it was 0.945; in [7], 0.627. Besides, the results for the composite z-score in experiment [8], in [9] and in experiment [10] were 0.736, 1.55 and -0.252, respectively. Moreover, the z-score in [4] is -0.447 (inactive).

Regarding `CCOC(=O)NN=C1C[C@@H](O)[C@@H](O)[C@@H]2[C@@H]3C(=O)N(C(C)(C)C)C(=O)[C@@H]3CC[C@H]12`, the composite z-score in [1] was 0.217; in experiment [2], 0.0171; in experiment [3], -0.398; in [5], 0.338; in experiment [6], 0.666; in experiment [7] it was 0.705. Further, the composite z-score was found to be 0.635 in [8], 0.739 in [9] and 0.103 in experiment [10]. Further, the z-score in [4] was -0.626 (inactive).

As to `COC(=O)CC=C[C@@H](C)[C@@H](C=NO[C@@H]1O[C@H](COC(C)=O)[C@@H](OC(C)=O)[C@H](OC(C)=O)[C@H]1OC(C)=O)OC`, the composite z-score was -0.225 in [1]; -0.194 in experiment [2]; -0.463 in experiment [3]; -0.481 in experiment [5]; -0.757 in [6]; 0.383 in experiment [7]. Moreover, the composite z-score in [8] is -0.4; in [9], -2.27; in experiment [10], -2.01. The z-score in experiment [4] is 0.869 (inactive).

For `C#CCCCON=C1C[C@@H](O)[C@@H](O)[C@@H]2[C@@H]3C(=O)N(C(C)(C)C)C(=O)[C@@H]3CC[C@@H]12`, the composite z-score is 0.856 in [1]; 1.19 in [2]; 1.28 in [3]; -0.624 in experiment [5]; -0.545 in experiment [6]; -0.306 in [7]. For the same molecule, the values for the composite z-score in [8], in experiment [9] and in experiment [10] were -0.576, -1.1 and 0.477, respectively. For the same molecule, in [4], the z-score is 0.624 (inactive).

The values above are taken from PubChem BioAssay.
